# Results published in PMC7862700, “An all-to-all approach to the identification of sequence-specific readers for epigenetic DNA modifications on cytosine”.
# Experiments:
# Assay in all cases: DAPPL (digital affinity profiling via proximity ligation, sequencing); 10 mM Tris-HCl pH 7.5, 50 mM NaCl, 1 mM DTT, 4% glycerol, room temperature, 30 min; GST-TFs on glutathione beads, 16-mer random dsDNA library, 0.1% formaldehyde crosslink after washing; high values mean tight binding
# FLI1 = biological target: T1, FLI1 (Homo sapiens, UniProt Q01543 1-452); settings: protein: recombinant; tags: N-terminal GST; dsDNA, one strand shown
# T1 sequence: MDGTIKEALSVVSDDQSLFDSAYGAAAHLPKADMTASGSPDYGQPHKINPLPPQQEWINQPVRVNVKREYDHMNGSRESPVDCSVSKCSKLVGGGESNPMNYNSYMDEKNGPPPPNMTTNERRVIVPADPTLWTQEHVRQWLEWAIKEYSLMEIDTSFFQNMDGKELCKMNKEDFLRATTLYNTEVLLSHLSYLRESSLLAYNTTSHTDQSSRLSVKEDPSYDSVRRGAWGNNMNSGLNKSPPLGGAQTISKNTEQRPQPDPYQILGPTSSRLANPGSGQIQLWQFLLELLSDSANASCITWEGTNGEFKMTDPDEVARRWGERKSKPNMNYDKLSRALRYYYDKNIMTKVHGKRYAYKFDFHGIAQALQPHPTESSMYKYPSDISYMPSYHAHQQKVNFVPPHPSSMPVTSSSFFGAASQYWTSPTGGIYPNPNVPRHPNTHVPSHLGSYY
# Procedure, shortened: (§1)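 After expression in yeast as GST fusions, human transcription factors were bound to glutathione beads, DNA-barcoded and mixed with a tag-only sample. The pools were incubated with 200 nmole of a 16-mer random double-stranded DNA library in Tris/NaCl/DTT/glycerol buffer (30 min, room temperature), washed and crosslinked with 0.1% formaldehyde. Proximity ligation with BsaI/T4 ligase ran for 1 h at 37 °C, before PCR amplification and sequencing on an Illumina NextSeq500. Binding signal is a hexamer's read frequency for a factor divided by its frequency for the tag-only sample.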
# ELK1 = biological target: T2, ELK1 (Homo sapiens, UniProt P19419 1-428); settings: protein: recombinant; tags: N-terminal GST; dsDNA, one strand shown
# T2 sequence: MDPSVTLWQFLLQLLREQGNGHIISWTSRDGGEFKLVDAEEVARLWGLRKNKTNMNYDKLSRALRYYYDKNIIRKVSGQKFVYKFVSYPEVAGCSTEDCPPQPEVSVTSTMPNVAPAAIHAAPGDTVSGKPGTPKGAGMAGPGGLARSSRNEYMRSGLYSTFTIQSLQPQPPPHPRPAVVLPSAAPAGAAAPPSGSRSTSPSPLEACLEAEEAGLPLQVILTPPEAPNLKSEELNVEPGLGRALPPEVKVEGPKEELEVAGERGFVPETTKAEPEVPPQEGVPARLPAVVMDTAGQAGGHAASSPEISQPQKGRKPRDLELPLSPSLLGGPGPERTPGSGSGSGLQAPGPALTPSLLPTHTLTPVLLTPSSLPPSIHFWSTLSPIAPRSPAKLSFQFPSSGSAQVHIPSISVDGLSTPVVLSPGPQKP
# Procedure, shortened: as §1
# GABPA = biological target: T3, GABPA (Homo sapiens, UniProt Q06546 1-454); settings: protein: recombinant; tags: N-terminal GST; dsDNA, one strand shown
# T3 sequence: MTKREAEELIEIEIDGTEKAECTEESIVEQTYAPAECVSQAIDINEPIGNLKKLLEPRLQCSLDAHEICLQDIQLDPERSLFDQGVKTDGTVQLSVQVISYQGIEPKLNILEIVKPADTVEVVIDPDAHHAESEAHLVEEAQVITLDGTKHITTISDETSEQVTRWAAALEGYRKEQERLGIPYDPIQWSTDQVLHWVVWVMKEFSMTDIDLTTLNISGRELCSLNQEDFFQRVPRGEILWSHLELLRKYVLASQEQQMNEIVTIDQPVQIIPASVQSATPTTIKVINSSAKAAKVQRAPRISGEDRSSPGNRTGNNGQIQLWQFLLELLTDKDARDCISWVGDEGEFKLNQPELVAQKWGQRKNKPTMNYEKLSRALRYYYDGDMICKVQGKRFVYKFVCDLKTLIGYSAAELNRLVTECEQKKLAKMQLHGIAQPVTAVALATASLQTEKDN
# Procedure, shortened: as §1
# ERG = biological target: T4, ERG (Homo sapiens, UniProt P11308 1-479); settings: protein: recombinant; tags: N-terminal GST; dsDNA, one strand shown
# T4 sequence: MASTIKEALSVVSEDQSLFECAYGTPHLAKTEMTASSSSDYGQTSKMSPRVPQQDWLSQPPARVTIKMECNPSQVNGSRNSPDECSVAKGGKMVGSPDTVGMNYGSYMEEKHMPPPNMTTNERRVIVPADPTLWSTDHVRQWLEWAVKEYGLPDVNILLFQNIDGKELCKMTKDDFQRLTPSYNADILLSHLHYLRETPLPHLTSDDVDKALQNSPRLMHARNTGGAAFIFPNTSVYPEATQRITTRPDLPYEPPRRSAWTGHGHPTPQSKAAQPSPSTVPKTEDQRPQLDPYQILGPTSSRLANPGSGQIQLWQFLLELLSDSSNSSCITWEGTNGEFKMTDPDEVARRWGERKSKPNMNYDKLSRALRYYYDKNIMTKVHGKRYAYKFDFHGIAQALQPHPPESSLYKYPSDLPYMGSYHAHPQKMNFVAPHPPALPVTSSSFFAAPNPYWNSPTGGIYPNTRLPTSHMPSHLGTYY
# Procedure, shortened: as §1
# ELF1 = ELF1 (Homo sapiens, UniProt P32519 1-619); settings: protein: recombinant; tags: N-terminal GST; dsDNA, one strand shown
# Procedure, shortened: as §1
# SPI1 = SPI1 (Homo sapiens, UniProt P17947 1-270); settings: protein: recombinant; tags: N-terminal GST; dsDNA, one strand shown
# Procedure, shortened: as §1
# SPIB = SPIB (Homo sapiens, UniProt Q01892 1-262); settings: protein: recombinant; tags: N-terminal GST; dsDNA, one strand shown
# Procedure, shortened: as §1
# ELK3 = biological target: T5, ELK3 (Homo sapiens, UniProt P41970 1-407); settings: protein: recombinant; tags: N-terminal GST; dsDNA, one strand shown
# T5 sequence: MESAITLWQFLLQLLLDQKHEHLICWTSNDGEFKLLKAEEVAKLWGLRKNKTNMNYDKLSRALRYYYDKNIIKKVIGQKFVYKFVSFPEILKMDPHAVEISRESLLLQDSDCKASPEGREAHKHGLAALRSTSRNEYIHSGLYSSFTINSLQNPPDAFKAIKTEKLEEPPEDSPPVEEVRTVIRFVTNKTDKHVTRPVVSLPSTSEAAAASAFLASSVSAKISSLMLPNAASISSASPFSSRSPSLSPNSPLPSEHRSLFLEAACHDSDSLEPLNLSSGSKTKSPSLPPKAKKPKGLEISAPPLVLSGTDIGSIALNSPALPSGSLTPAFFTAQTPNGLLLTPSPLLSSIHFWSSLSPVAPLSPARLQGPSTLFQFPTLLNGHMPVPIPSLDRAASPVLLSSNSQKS
# Procedure, shortened: as §1
# FEV = biological target: T6, FEV (Homo sapiens, UniProt Q99581 1-238); settings: protein: recombinant; tags: N-terminal GST; dsDNA, one strand shown
# T6 sequence: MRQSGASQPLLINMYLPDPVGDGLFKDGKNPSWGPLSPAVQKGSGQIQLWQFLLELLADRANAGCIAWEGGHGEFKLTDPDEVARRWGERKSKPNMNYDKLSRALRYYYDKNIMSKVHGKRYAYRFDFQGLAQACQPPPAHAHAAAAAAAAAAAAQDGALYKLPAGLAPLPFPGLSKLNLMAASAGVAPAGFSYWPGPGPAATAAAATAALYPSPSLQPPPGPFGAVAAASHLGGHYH
# Procedure, shortened: as §1
# ETV5 = ETV5 (Homo sapiens, UniProt P41161 1-510); settings: protein: recombinant; tags: N-terminal GST; dsDNA, one strand shown
# Procedure, shortened: as §1
# HSF1 = HSF1 (Homo sapiens, UniProt Q00613 1-529); settings: protein: recombinant; tags: N-terminal GST; chain copies: 3; dsDNA, one strand shown
# Procedure, shortened: as §1
# SPIC = biological target: T7, SPIC (Homo sapiens, UniProt Q8N5J4 1-248); settings: protein: recombinant; tags: N-terminal GST; dsDNA, one strand shown
# T7 sequence: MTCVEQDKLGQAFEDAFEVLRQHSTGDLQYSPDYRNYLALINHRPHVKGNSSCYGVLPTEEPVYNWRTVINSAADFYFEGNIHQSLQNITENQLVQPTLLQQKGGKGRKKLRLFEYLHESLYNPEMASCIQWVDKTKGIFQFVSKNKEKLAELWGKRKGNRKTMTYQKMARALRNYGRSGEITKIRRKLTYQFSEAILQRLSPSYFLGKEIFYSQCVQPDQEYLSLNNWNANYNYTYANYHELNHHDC
# Procedure, shortened: as §1
# ELF4 = ELF4 (Homo sapiens, UniProt Q99607 1-663); settings: protein: recombinant; tags: N-terminal GST; dsDNA, one strand shown
# Procedure, shortened: as §1
# ELK4 = biological target: T8, ELK4 (Homo sapiens, UniProt P28324-2 1-405); settings: protein: recombinant; tags: N-terminal GST; dsDNA, one strand shown
# T8 sequence: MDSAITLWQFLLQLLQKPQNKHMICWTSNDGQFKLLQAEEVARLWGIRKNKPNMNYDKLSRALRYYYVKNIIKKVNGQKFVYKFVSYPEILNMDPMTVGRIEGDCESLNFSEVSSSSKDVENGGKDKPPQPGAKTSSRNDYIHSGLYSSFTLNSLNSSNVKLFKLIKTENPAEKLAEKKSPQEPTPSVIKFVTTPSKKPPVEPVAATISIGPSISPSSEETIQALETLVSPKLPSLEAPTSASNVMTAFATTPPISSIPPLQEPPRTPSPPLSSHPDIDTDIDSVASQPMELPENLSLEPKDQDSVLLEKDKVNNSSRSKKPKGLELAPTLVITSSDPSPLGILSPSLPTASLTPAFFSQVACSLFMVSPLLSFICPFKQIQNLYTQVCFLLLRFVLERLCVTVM
# Procedure, shortened: as §1
# ELF3 = biological target: T9, ELF3 (Homo sapiens, UniProt P78545 1-371); settings: protein: recombinant; tags: N-terminal GST; dsDNA, one strand shown
# T9 sequence: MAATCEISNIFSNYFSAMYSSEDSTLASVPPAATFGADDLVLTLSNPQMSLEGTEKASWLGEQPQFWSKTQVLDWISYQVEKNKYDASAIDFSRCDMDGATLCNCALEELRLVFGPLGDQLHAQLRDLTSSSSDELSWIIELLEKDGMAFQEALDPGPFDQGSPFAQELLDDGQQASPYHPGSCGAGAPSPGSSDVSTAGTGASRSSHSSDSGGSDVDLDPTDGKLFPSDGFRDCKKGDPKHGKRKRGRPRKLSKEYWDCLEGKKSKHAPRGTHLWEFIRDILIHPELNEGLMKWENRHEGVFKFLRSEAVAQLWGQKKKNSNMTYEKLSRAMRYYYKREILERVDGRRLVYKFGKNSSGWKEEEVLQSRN
# Procedure, shortened: as §1
# CRX = CRX (Homo sapiens, UniProt O43186 1-299); settings: protein: recombinant; tags: N-terminal GST; dsDNA, one strand shown
# Procedure, shortened: as §1
# ETV1 = ETV1 (Homo sapiens, UniProt P50549 1-477); settings: protein: recombinant; tags: N-terminal GST; dsDNA, one strand shown
# Procedure, shortened: as §1
# SPIB, sequence (Q01892 whole entry): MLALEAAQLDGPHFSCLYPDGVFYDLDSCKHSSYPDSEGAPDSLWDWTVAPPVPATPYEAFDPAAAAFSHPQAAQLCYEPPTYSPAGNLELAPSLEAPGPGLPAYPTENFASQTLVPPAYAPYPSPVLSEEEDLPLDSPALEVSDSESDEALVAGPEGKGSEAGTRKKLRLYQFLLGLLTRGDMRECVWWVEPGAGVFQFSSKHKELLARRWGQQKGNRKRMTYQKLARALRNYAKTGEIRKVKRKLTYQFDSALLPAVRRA
# ETV5, sequence (P41161 whole entry): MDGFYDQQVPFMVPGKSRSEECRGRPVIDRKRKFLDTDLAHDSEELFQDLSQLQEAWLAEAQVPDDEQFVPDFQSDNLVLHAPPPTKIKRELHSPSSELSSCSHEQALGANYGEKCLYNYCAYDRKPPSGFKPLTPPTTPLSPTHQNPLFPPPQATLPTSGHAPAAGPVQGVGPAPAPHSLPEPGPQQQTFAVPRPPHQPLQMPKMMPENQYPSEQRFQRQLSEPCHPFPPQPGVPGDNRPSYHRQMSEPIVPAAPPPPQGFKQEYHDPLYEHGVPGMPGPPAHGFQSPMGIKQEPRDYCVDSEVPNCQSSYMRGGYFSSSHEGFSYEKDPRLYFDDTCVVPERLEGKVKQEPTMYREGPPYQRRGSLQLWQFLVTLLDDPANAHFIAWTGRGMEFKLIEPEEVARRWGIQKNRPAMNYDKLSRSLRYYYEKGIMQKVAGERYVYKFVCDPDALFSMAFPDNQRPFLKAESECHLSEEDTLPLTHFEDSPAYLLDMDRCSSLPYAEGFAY
# ETV1, sequence (P50549 whole entry): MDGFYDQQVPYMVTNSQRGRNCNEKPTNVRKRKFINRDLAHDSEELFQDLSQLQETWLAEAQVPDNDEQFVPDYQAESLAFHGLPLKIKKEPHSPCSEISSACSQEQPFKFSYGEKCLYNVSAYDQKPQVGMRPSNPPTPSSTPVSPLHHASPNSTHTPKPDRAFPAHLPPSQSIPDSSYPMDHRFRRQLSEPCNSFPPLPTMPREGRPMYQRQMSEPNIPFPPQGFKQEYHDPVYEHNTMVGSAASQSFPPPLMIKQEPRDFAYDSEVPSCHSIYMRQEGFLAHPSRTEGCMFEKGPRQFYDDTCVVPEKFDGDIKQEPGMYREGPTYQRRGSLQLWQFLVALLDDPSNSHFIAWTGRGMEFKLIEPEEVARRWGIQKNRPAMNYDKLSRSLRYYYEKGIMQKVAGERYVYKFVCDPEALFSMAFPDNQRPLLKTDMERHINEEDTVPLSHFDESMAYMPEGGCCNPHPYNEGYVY
# CRX, sequence (O43186 whole entry): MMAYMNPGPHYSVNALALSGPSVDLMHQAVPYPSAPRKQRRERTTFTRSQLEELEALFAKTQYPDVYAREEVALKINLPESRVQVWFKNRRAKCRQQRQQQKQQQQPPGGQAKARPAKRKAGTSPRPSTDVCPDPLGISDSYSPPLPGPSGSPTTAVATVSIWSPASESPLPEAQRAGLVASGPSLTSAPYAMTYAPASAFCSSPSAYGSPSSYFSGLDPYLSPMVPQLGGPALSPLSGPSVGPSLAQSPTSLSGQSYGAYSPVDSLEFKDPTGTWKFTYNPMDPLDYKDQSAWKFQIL
# ELF4, sequence (Q99607 whole entry): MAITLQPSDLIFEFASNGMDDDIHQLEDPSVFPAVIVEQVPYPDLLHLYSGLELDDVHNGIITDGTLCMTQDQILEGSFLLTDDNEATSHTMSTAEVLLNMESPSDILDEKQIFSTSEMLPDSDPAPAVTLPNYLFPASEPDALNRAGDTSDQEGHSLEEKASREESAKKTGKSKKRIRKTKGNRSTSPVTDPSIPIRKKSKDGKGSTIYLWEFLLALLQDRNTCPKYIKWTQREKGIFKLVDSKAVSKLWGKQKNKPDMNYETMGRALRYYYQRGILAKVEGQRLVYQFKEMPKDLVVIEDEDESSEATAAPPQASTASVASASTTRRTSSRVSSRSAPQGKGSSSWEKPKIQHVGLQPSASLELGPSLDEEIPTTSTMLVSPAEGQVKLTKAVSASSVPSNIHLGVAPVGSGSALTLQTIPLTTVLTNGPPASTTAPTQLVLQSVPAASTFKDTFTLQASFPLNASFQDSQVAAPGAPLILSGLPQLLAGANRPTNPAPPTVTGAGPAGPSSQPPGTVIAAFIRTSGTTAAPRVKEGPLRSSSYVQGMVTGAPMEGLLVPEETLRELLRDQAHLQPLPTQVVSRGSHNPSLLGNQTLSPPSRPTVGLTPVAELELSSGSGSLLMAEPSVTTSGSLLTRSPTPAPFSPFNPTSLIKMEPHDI
# ELF1, sequence (P32519 whole entry): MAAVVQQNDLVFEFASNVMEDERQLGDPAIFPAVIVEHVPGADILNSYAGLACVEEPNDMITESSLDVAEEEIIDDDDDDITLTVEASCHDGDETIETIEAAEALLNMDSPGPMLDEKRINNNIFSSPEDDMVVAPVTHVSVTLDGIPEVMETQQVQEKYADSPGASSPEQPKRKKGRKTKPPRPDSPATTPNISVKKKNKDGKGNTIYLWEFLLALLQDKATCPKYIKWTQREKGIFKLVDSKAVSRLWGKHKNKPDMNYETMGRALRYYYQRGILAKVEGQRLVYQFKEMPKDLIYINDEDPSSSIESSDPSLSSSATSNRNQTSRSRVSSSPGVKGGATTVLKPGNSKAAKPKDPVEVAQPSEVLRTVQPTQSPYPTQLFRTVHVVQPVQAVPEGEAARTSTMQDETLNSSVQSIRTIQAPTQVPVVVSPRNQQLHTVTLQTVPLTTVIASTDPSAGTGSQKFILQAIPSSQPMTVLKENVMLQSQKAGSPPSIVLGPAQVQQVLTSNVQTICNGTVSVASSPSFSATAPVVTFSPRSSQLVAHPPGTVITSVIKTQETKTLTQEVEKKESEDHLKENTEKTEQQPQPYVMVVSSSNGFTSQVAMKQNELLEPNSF
# HSF1, sequence (Q00613 whole entry): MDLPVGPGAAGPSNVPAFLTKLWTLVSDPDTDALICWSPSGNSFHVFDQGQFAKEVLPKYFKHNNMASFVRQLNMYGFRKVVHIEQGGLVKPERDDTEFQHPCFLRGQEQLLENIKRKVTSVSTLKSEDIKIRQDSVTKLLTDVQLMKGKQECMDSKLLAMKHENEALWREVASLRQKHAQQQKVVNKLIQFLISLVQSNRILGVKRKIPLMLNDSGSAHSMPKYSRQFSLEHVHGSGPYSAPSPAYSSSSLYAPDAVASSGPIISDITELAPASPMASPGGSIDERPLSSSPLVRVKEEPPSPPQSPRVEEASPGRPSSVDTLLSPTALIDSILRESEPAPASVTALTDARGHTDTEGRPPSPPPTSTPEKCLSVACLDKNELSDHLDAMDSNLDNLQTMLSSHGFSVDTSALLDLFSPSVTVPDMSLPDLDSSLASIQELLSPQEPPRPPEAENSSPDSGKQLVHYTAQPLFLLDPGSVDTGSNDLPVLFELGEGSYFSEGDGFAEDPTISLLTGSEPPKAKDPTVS
sequence,measurement,setting,value
TGGTTA,binding signal,FLI1,"1.17 fold enrichment (6-mer frequency, TF over GST control)"
same,binding signal,ELK1,"1.08 fold enrichment (6-mer frequency, TF over GST control)"
same,binding signal,GABPA,"1.09 fold enrichment (6-mer frequency, TF over GST control)"
same,binding signal,ERG,"1.13 fold enrichment (6-mer frequency, TF over GST control)"
same,binding signal,ELF1,"1.1 fold enrichment (6-mer frequency, TF over GST control)"
same,binding signal,SPI1,"1.15 fold enrichment (6-mer frequency, TF over GST control)"
same,binding signal,SPIB,"1.12 fold enrichment (6-mer frequency, TF over GST control)"
same,binding signal,ELK3,"1.13 fold enrichment (6-mer frequency, TF over GST control)"
same,binding signal,FEV,"1.05 fold enrichment (6-mer frequency, TF over GST control)"
same,binding signal,ETV5,"1.03 fold enrichment (6-mer frequency, TF over GST control)"
same,binding signal,HSF1,"1.03 fold enrichment (6-mer frequency, TF over GST control)"
same,binding signal,SPIC,"1.25 fold enrichment (6-mer frequency, TF over GST control)"
same,binding signal,ELF4,"1.02 fold enrichment (6-mer frequency, TF over GST control)"
same,binding signal,ELK4,"1.06 fold enrichment (6-mer frequency, TF over GST control)"
same,binding signal,ELF3,"1.16 fold enrichment (6-mer frequency, TF over GST control)"
same,binding signal,CRX,"1.15 fold enrichment (6-mer frequency, TF over GST control)"
same,binding signal,ETV1,"1.01 fold enrichment (6-mer frequency, TF over GST control)"
